A number with no mark means an inactive call. Inconclusive results are not listed. The source made the active and inactive calls. Unless noted, calls come from the whole dose curve; as a rule, active = well fitted curve in the direction sought with a large enough effect in the repeat runs; inconclusive = weak or mixed curves; inactive = no such curve, though single readings can be large; an effect the other way counts as inactive or inconclusive.

Here are results for 27 molecules from PubChem BioAssay (Tox21).

Test [1] in a line: qHTS assay to identify small molecule antagonists of the glucocorticoid receptor (GR) signaling pathway - cell viability counter screen (AID 720693). Note: nearly all actives have a fitted effect of over 55% in size. On the technique in general: qHTS replaces the single test concentration by a dilution series.
Test [2] in a line: qHTS assay for identifying genotoxic compounds that show differential cytotoxicity against isogenic chicken DT40 cell lines with known DNA damage response pathways - wild type cell line (AID 743012). Note: nearly all actives have a fitted effect of over 60% in size. Note: potency is the fitted concentration of half-maximal effect. The procedure, abridged: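 Parental DNA repair-proficient DT40 cells, 300 per well, were pre-incubated ~0.5 h at 37 C/5% CO2, pin-dosed with compounds in DMSO, then incubated 40 h. Viability was read as CellTiter-Glo luminescence after 30 min at room temperature.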

Test [3] in a line: qHTS assay for identifying genotoxic compounds that show differential cytotoxicity against isogenic chicken DT40 cell lines with known DNA damage response pathways - Rev3 mutant cell line (AID 743014). Note: nearly all actives have a fitted effect of over 55% in size. Note: potency is the fitted concentration of half-maximal effect.
Test [4] in a line: qHTS assay for identifying genotoxic compounds that show differential cytotoxicity against isogenic chicken DT40 cell lines with known DNA damage response pathways - Rad54/Ku70 mutant cell line (AID 743015). Note: nearly all actives have a fitted effect of over 60% in size. Note: potency is the fitted concentration of half-maximal effect.
Test [5] is described as follows: qHTS assay to identify small molecule antagonists of the androgen receptor (AR) signaling pathway - cell viability counter screen (AID 743033; note: nearly all actives have a fitted effect of over 45% in size).
Test [6] in a line: qHTS assay to identify small molecule antagonists of the androgen receptor (AR) signaling pathway using the MDA cell line - cell viability counter screen (AID 743041; note: nearly all actives have a fitted effect of over 45% in size). The method, boiled down: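 Cells were plated at 3,000 per well and left 5 h. Compounds in DMSO were then pinned in, followed by R1881. After 16 h at 37C, CellTiter-Fluor fluorescence gave viability.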
The target of test [7] is Androgen receptor (Homo sapiens) (UniProt P10275). Kind of test: qHTS assay to identify small molecule agonists of the androgen receptor (AR) signaling pathway (AID 743036; active = well fitted activation curve with a large enough effect in the signal ratio in the repeat runs, with a control signal flat, not every such curve was filed as active; the % refers to the signal ratio). The procedure, abridged: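 Beta-lactamase under UAS control, stably integrated in HEK293 GripTite cells, reports receptor activation. After 16 h compound treatment, cells received FRET substrate for 2 h at room temperature before fluorescence reading.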

For test [8] the target is unchanged. Kind of test: qHTS assay to identify small molecule agonists of the androgen receptor (AR) signaling pathway using the MDA cell line (AID 743040; note: nearly all actives have a fitted effect of over 20% in size). The procedure, abridged: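 Cells plated, 5 h at 37C/0% CO2; compound or DMSO pinned; 16 h at 37C; ONE-Glo added; luminescence measured after 30 min at room temperature. Reporter line: MDA-kb2 with MMTV-luciferase responsive to AR and GR.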

Test [9] shares this target. Nature of the test: qHTS assay to identify small molecule antagonists of the androgen receptor (AR) signaling pathway using the MDA cell line (AID 743042; note: nearly all actives have a fitted effect of over 55% in size). The method, boiled down: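 Antagonist mode: compounds plus R1881 agonist added to MDA-kb2 AR-luc cells, incubated 16 h at 37C. Luciferase reporter luminescence quantified, with multiplexed CellTiter-Fluor readout for cell viability.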

The nature of test [10]: qHTS assay to identify small molecule antagonists of the thyroid receptor (TR) signaling pathway - cell viability counter screen (AID 743064). Note: nearly all actives have a fitted effect of over 50% in size. The method, boiled down: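 Compounds were tested on GH3.TRE-Luc cells in the presence of T3 at 1 nM final. Following 23.5 h at 37 °C, cell viability was quantified by CellTiter-Fluor.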

Androgen receptor (Homo sapiens), sequence (P10275 whole entry, looked up): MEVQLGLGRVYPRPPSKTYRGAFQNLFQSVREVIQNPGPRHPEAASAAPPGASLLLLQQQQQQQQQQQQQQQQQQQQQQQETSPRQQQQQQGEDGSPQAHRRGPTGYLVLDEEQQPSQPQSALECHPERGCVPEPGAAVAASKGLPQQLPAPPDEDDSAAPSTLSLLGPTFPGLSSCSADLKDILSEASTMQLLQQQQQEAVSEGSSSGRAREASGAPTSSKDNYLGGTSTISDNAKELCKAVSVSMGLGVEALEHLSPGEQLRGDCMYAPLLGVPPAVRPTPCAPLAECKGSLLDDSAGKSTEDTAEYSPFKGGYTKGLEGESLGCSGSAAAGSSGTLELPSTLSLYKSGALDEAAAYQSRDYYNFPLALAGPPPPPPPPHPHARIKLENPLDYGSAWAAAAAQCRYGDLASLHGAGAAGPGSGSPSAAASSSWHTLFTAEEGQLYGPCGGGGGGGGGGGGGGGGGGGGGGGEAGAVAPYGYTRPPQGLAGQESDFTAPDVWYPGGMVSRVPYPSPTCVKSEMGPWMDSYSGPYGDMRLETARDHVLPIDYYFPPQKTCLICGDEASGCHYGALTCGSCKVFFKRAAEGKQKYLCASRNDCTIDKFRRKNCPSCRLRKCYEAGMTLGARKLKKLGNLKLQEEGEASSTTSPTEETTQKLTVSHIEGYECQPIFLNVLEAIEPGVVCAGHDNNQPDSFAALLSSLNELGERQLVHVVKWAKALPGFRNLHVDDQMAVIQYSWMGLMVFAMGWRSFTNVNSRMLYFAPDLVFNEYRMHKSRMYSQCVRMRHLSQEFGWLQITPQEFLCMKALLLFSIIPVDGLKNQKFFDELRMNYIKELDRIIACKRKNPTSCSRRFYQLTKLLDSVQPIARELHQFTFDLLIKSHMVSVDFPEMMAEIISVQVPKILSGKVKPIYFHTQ

For `CC(C)(O)c1ccc(C(C)(C)O)cc1`, the molecule was called inactive in [1], in test [5] and in test [6]. The Potency result in test [2], in test [3] and in test [4] was “inactive” in each case.

Take `CCCCCCCCC1CO1` (stereo not drawn): the call in test [1], in test [5], in [7], in test [8], in test [6] and in [9] was inactive. Moreover, the Potency entry in [2], in test [3], in [4] and in [10] was “inactive” each time.

In the case of `Nc1cc(S(=O)(=O)O)ccc1O`, the molecule was classed as inactive in test [1], in test [5], in test [7], in test [8], in test [6] and in test [9]. Moreover, the Potency entry in test [2], in test [3], in [4] and in [10] was “inactive” each time.

Consider `CC/C=C\CCOC(=O)c1ccccc1`, for which the call in test [1], in [5], in test [7], in test [8], in [6] and in test [9] was inactive. The Potency result in [2], in [3], in test [4] and in [10] was “inactive” each time.

In the case of `C/C=C/C(=O)CCCC`, the call in [1], in test [5] and in test [6] was inactive. Moreover, the Potency entry in [2], in test [3], in test [4] and in test [10] was “inactive” in each case.

As to `COCc1nnc(-c2ccc[n+]([O-])c2)n1-c1c(Cl)c(Cl)cc2[nH]c(=O)c(=O)[nH]c12`, the call in test [1], in test [5], in test [7], in test [8], in test [6] and in [9] was inactive. In addition, the Potency entry in [2], in test [3], in test [4] and in [10] was “inactive” in each case.

Regarding `C/C(Cl)=C/CCl`, the result in test [1], in test [5], in test [7], in [6] and in test [9] was inactive. For the same molecule, the Potency result in test [2], in [3], in test [4] and in test [10] was “inactive” each time.

As for `C[C@@H]1NC(=O)[C@@H](N)CNC(=O)[C@H](C2CCNC(N)=N2)NC(=O)/C(=C/NC(N)=O)NC(=O)[C@H](CNC(=O)C[C@@H](N)CCCN)NC1=O` (stereo partly drawn), the outcome in test [1], in [5] and in test [6] was inactive. Also, the Potency result in [2], in [3], in [4] and in test [10] was “inactive” in each case.

Take `N#Cc1ccccc1C#N`: the outcome in test [1], in test [5], in test [7], in test [8] and in test [9] was inactive. Besides, the Potency entry in test [2], in test [3], in test [4] and in test [10] was “inactive” throughout.

Turning to `O=C1c2ccccc2C(=O)N1CO`, the molecule was classed as inactive in test [1], in [5], in test [7], in [8], in test [6] and in test [9]. The Potency result in test [2], in [3], in test [4] and in test [10] was “inactive” each time.

In the case of `CC(C)OC(=O)C(C(=O)OC(C)C)=C1SC=CS1`, the molecule was called inactive in test [1], in [5], in test [7], in test [8], in [6] and in [9]. For the same molecule, the Potency in test [2] is 23.7 µM (active); in [3], 26.6 µM (active); in test [4] it was 23.7 µM (active).

Consider `COc1cc(C(=O)NC2CCCNC2)cc(OC)c1OC` (stereo not drawn), for which the result in [1], in [5] and in test [6] was inactive. Further, the Potency result in test [2], in test [3] and in test [4] was “inactive” each time.

Take `Cc1ccc(O)c([N+](=O)[O-])c1`: the outcome in [1], in test [5] and in test [6] was inactive. The Potency entry in test [2], in [3] and in test [4] was “inactive” throughout.

Turning to `CC(C)CC(O)Cc1ccccc1` (stereo not drawn), the molecule was classed as inactive in test [1], in test [5], in test [7], in test [8] and in test [9]. Also, the Potency result in test [2], in [3], in test [4] and in [10] was “inactive” in each case.

On to `O=C(OOC(=O)c1ccccc1)c1ccccc1`, for which the result in test [1], in test [5] and in [6] was inactive. Besides, the Potency result in test [2], in test [3], in [4] and in test [10] was “inactive” each time.

Consider `C=CCCCCCCCCCCCCCC`, for which the outcome in [1], in test [5] and in [6] was inactive. Further, the Potency entry in test [2], in test [3], in [4] and in test [10] was “inactive” in each case.

Turning to `CN1CCN(C(=O)C2CCCCC2)CC1`, the molecule was classed as inactive in [1], in [5] and in test [6]. The Potency entry in [2], in [3] and in test [4] was “inactive” in each case.

Consider `CCCC(C)C(O)CC` (stereo not drawn), for which the molecule was called inactive in test [1], in test [5] and in [6]. Besides, the Potency result in test [2], in [3], in test [4] and in [10] was “inactive” throughout.

Turning to `CCCCN(CCCC)CCCCCCN(CCCC)CCCC`, the result in [1], in test [5] and in test [6] was inactive. Also, the Potency result in test [2], in [3] and in test [4] was “inactive” each time.

With `Cc1ccc2ccccc2n1`, the outcome in [1], in test [5] and in [6] was inactive. Besides, the Potency result in test [2], in test [3], in [4] and in test [10] was “inactive” each time.

Consider `O=c1c(O)c(O)c1=O`, for which the molecule was called inactive in [1], in test [5] and in test [6]. Besides, the Potency entry in test [2], in test [3], in [4] and in [10] was “inactive” each time.

Turning to `CCCCNCC`, the molecule was called inactive in test [1], in [5] and in [6]. Moreover, the Potency result in test [2], in test [3] and in test [4] was “inactive” each time.

In the case of `CC(=O)OC1CCC(C(C)(C)C)CC1` (stereo not drawn), the result in [1], in test [5], in test [7], in [8], in test [6] and in [9] was inactive. The Potency result in [2], in test [3], in test [4] and in test [10] was “inactive” each time.

Regarding `C[C@@H]1CC[C@@]2(OC1)O[C@H]1C[C@H]3[C@@H]4CC[C@H]5C[C@@H](O)CC[C@]5(C)[C@H]4CC(=O)[C@]3(C)[C@H]1[C@@H]2C`, the result in [1], in test [5] and in [6] was inactive. In addition, the Potency entry in test [2], in test [3], in [4] and in test [10] was “inactive” throughout.

For the molecule `CCCCCCCCS(=O)(=O)O`, the result in test [1], in [5] and in [6] was inactive. The Potency result in [2], in [3] and in test [4] was “inactive” in each case.

Regarding `O=C(c1ccccc1)c1cccc(O)c1`, the call in test [1], in [5], in test [6] and in [9] was inactive. The Potency result in test [2], in test [3], in [4] and in [10] was “inactive” each time.

On to `O=C(O)Cc1ccccc1Oc1ccc(Cl)cc1Cl`, for which the call in test [1], in test [5] and in [6] was inactive. Also, the Potency entry in test [2], in [3] and in [4] was “inactive” throughout.
